# Data published in paper PMC5540273 (PLoS ONE, 2017).
# Several values for one entry are separate records, joined by “and”; a condition that tells them apart may be missing. Equal values may be shown once. Read-outs that look alike come from different tables or passages of the source.
# Columns and labels:
# DMPK = settings: concentration: 1 μM, replicates: in singlicate; n = 1
# DRAK1 = tested on: T1, DRAK1; settings: concentration: 1 μM, replicates: in singlicate, n = 1
# T1 construct: gene STK17A
# DRAK2 = tested on: T2, DRAK2; settings: n = 1
# T2 construct: gene STK17B
# DYRK1A = settings: concentration: 1 μM, replicates: in singlicate; n = 1
# DYRK1B = settings: concentration: 1 μM, replicates: in singlicate, n = 1
# DYRK2 = settings: concentration: 1 μM, replicates: in singlicate, n = 1
# EGFR = settings: concentration: 1 μM, replicates: in singlicate, n = 1
# EIF2AK1 = settings: concentration: 1 μM, replicates: in singlicate, n = 1
# EPHA1 = settings: concentration: 1 μM, replicates: in singlicate; n = 1
# EPHA2 = settings: concentration: 1 μM, replicates: in singlicate; n = 1
# EPHA3 = settings: concentration: 1 μM, replicates: in singlicate, n = 1
# EPHA4 = settings: concentration: 1 μM, replicates: in singlicate, n = 1
# EPHA5 = settings: concentration: 1 μM, replicates: in singlicate, n = 1
# EPHA6 = settings: concentration: 1 μM, replicates: in singlicate, n = 1
# EPHA7 = settings: concentration: 1 μM, replicates: in singlicate; n = 1
# EPHA8 = settings: concentration: 1 μM, replicates: in singlicate; n = 1
# EPHB1 = settings: concentration: 1 μM, replicates: in singlicate, n = 1
# EPHB2 = settings: concentration: 1 μM, replicates: in singlicate, n = 1
# EPHB3 = settings: concentration: 1 μM, replicates: in singlicate; n = 1
# EPHB4 = settings: concentration: 1 μM, replicates: in singlicate; n = 1
# [1] = concentration: 1 μM, replicates: in singlicate
# 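Further: KINOMEscan kinase panel screen.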
smiles,measurement,setting,value
CN1c2ccc(CNc3ccc(F)cc3)cc2-c2c(cnn2C)S1(=O)=O,%Inh,DMPK,1%
same,%Inh,DRAK1,0%
same,%Inh,DRAK2; [1],0%
same,%Inh,DYRK1A,0%
same,%Inh,DYRK1B,0%
same,%Inh,DYRK2,0%
same,%Inh,EGFR,0%
same,%Inh,EIF2AK1,0%
same,%Inh,EPHA1,0%
same,%Inh,EPHA2,9%
same,%Inh,EPHA3,0%
same,%Inh,EPHA4,0%
same,%Inh,EPHA5,0%
same,%Inh,EPHA6,0%
same,%Inh,EPHA7,0%
same,%Inh,EPHA8,0%
same,%Inh,EPHB1,0%
same,%Inh,EPHB2,17%
same,%Inh,EPHB3,0%
same,%Inh,EPHB4,1%
CSc1ccc(-c2cc3ncnc(SCC(=O)O)c3s2)cc1,%Inh,DMPK,0%
same,%Inh,DRAK1,37%
same,%Inh,DRAK2; 1 µM,97.7%
same,%Inh,DYRK1A,0%
same,%Inh,DYRK1B,0%
same,%Inh,DYRK2,0%
same,%Inh,EGFR,27%
same,%Inh,EIF2AK1,12%
same,%Inh,EPHA1,11%
same,%Inh,EPHA2,0%
same,%Inh,EPHA3,0%
same,%Inh,EPHA4,5%
same,%Inh,EPHA5,13%
same,%Inh,EPHA6,6%
same,%Inh,EPHA7,0%
same,%Inh,EPHA8,0%
same,%Inh,EPHB1,4%
same,%Inh,EPHB2,0%
same,%Inh,EPHB3,15%
same,%Inh,EPHB4,18%
NS(=O)(=O)c1cccc(-c2ccc3nccc(-c4cccc(S(N)(=O)=O)c4)c3c2)c1 [GW867253],%Inh,DMPK,2%
same,%Inh,DRAK1,0%
same,%Inh,DRAK2; [1],0%
same,%Inh,DYRK1A,0%
same,%Inh,DYRK1B,0%
same,%Inh,DYRK2,32%
same,%Inh,EGFR,0%
same,%Inh,EIF2AK1,0%
same,%Inh,EPHA1,0%
same,%Inh,EPHA2,0%
same,%Inh,EPHA3,11%
same,%Inh,EPHA4,0%
same,%Inh,EPHA5,2%
same,%Inh,EPHA6,0%
same,%Inh,EPHA7,0%
same,%Inh,EPHA8,4%
same,%Inh,EPHB1,0%
same,%Inh,EPHB2,0%
same,%Inh,EPHB3,0%
same,%Inh,EPHB4,0%
Cl.Cl.Cl.Fc1ccc(-c2ncn(C3CCNCC3)c2-c2ccnc(Nc3ccccc3)n2)cc1 [SB-238039],%Inh,DMPK,28%
same,%Inh,DRAK1; 1 µM,9% and 3%
same,%Inh,"DRAK2; concentration: 1 μM, replicates: in singlicate, 1 µM",18% and 6%
same,%Inh,DYRK1A,0%
same,%Inh,DYRK1B; 1 µM,6% and 7%
same,%Inh,DYRK2; 1 µM,11% and 0%
same,%Inh,EGFR; 1 µM,90.1% and 72%
same,%Inh,EIF2AK1; 1 µM,0% and 1%
same,%Inh,EPHA1,0%
same,%Inh,EPHA2,0%
same,%Inh,EPHA3; 1 µM,34% and 25%
same,%Inh,EPHA4; 1 µM,8% and 0%
same,%Inh,EPHA5; 1 µM,7% and 10%
same,%Inh,EPHA6; 1 µM,18% and 0%
same,%Inh,EPHA7,0%
same,%Inh,EPHA8,10%
same,%Inh,EPHB1; 1 µM,31% and 0%
same,%Inh,EPHB2; 1 µM,25% and 0%
same,%Inh,EPHB3,0%
same,%Inh,EPHB4,0%
Fc1ccc(-c2ncn(CCCN3CCOCC3)c2-c2cccnc2)cc1 [SB-211743],%Inh,DMPK,24%
same,%Inh,DRAK1,0%
same,%Inh,DRAK2; [1],0%
same,%Inh,DYRK1A,3%
same,%Inh,DYRK1B,0%
same,%Inh,DYRK2,24%
same,%Inh,EGFR,0%
same,%Inh,EIF2AK1,0%
same,%Inh,EPHA1,0%
same,%Inh,EPHA2,0%
same,%Inh,EPHA3,1%
same,%Inh,EPHA4,0%
same,%Inh,EPHA5,11%
same,%Inh,EPHA6,0%
same,%Inh,EPHA7,0%
same,%Inh,EPHA8,3%
same,%Inh,EPHB1,20%
same,%Inh,EPHB2,0%
same,%Inh,EPHB3,0%
same,%Inh,EPHB4,0%
Cc1cccc(-c2nc(-c3ccc(S(C)(=O)=O)cc3)sc2-c2ccncc2)c1,%Inh,DMPK,0%
same,%Inh,DRAK1,0%
same,%Inh,DRAK2; [1],0%
same,%Inh,DYRK1A,0%
same,%Inh,DYRK1B,7%
same,%Inh,DYRK2,0%
same,%Inh,EGFR,0%
same,%Inh,EIF2AK1,1%
same,%Inh,EPHA1,0%
same,%Inh,EPHA2,10%
same,%Inh,EPHA3,9%
same,%Inh,EPHA4,48%
same,%Inh,EPHA5,1%
same,%Inh,EPHA6,44%
same,%Inh,EPHA7,19%
same,%Inh,EPHA8,21%
same,%Inh,EPHB1,14%
same,%Inh,EPHB2,13%
same,%Inh,EPHB3,34%
same,%Inh,EPHB4,41%
COc1ccc(S(=O)(=O)NC2CCN(c3cc(C)nc(Nc4cccc(C#N)c4)n3)CC2)cc1.O=C(O)C(F)(F)F [GSK1653539],%Inh,DMPK,0%
same,%Inh,DRAK1,0%
same,%Inh,DRAK2; [1],0%
same,%Inh,DYRK1A,6%
same,%Inh,DYRK1B,39%
same,%Inh,DYRK2,12%
same,%Inh,EGFR,18%
same,%Inh,EIF2AK1,0%
same,%Inh,EPHA1,0%
same,%Inh,EPHA2,0%
same,%Inh,EPHA3,7%
same,%Inh,EPHA4,11%
same,%Inh,EPHA5,0%
same,%Inh,EPHA6,0%
same,%Inh,EPHA7,0%
same,%Inh,EPHA8,0%
same,%Inh,EPHB1,7%
same,%Inh,EPHB2,0%
same,%Inh,EPHB3,13%
same,%Inh,EPHB4,16%
N#Cc1ccc(-c2cc(-c3c[nH]nc3-c3ccccn3)ccn2)cc1 [GW693028],%Inh,DMPK,0%
same,%Inh,DRAK1,0%
same,%Inh,DRAK2; [1],0%
same,%Inh,DYRK1A,17%
same,%Inh,DYRK1B,0%
same,%Inh,DYRK2,0%
same,%Inh,EGFR,0%
same,%Inh,EIF2AK1,6%
same,%Inh,EPHA1,17%
same,%Inh,EPHA2,2%
same,%Inh,EPHA3,18%
same,%Inh,EPHA4,2%
same,%Inh,EPHA5,0%
same,%Inh,EPHA6,0%
same,%Inh,EPHA7,44%
same,%Inh,EPHA8,39%
same,%Inh,EPHB1,7%
same,%Inh,EPHB2,8%
same,%Inh,EPHB3,5%
same,%Inh,EPHB4,11%
O=C(NOCC1CC1)c1ccc(F)c(F)c1Nc1ccc(I)cc1Cl,%Inh,DMPK,0%
same,%Inh,DRAK1,0%
same,%Inh,DRAK2; [1],21%
same,%Inh,DYRK1A,0%
same,%Inh,DYRK1B,0%
same,%Inh,DYRK2,0%
same,%Inh,EGFR,0%
same,%Inh,EIF2AK1,0%
same,%Inh,EPHA1,3%
same,%Inh,EPHA2,0%
same,%Inh,EPHA3,0%
same,%Inh,EPHA4,0%
same,%Inh,EPHA5,1%
same,%Inh,EPHA6,0%
same,%Inh,EPHA7,0%
same,%Inh,EPHA8,0%
same,%Inh,EPHB1,0%
same,%Inh,EPHB2,0%
same,%Inh,EPHB3,0%
same,%Inh,EPHB4,0%
Cl.Nc1ncnc2occ(-c3ccc(NC(=O)Nc4cc(C(F)(F)F)ccc4F)cc3)c12 [SB-707548],%Inh,DMPK,0%
same,%Inh,DRAK1,0%
same,%Inh,DRAK2; [1],0%
same,%Inh,DYRK1A,0%
same,%Inh,DYRK1B,0%
same,%Inh,DYRK2,14%
same,%Inh,EGFR,30%
same,%Inh,EIF2AK1,0%
same,%Inh,EPHA1,79%
same,%Inh,EPHA2,97.5%
same,%Inh,EPHA3,76%
same,%Inh,EPHA4,93.9%
same,%Inh,EPHA5,91.5%
same,%Inh,EPHA6,99.3%
same,%Inh,EPHA7,98.9%
same,%Inh,EPHA8,99.7%
same,%Inh,EPHB1,96%
same,%Inh,EPHB2,94.4%
same,%Inh,EPHB3,94.7%
same,%Inh,EPHB4,96%
